Bioassay records deposited in PubChem by National Center for Advancing Translational Sciences (NCATS).
This is a sample that favours compounds with a hit; in the whole collection about 3.2% have one here.
VDR inh: blocks the human vitamin D receptor | P11473 | VDR-SRC2-3 peptide fluorescence polarization, 2 h | Potency, µM, usual class: inhibitors | 400,000 compounds, 0.93% hits; active = well fitted curve in the direction sought with a large enough effect; inconclusive = small, poorly fitted or top-dose-only effect, or another doubt; inactive = no such curve, though single readings can be large; an effect the other way counts as inactive or inconclusive
Target sequence (P11473 whole entry, looked up): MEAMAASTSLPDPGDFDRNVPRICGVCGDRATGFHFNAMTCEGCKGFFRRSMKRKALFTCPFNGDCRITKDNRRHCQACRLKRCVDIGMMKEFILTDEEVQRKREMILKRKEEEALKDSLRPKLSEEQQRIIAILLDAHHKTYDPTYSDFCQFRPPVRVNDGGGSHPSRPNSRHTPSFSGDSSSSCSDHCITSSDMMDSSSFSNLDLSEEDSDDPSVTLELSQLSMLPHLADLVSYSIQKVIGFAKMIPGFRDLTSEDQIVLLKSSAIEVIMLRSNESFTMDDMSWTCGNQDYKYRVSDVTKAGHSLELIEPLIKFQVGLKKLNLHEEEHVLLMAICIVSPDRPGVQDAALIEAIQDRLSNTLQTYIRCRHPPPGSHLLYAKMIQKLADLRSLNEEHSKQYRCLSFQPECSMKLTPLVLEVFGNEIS
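Inhibition of the VDR/SRC2-3 peptide interaction is quantified by fluorescence polarization. Compounds (23 nl, pintool) incubate with the reagents for 2 hours at ambient room temperature.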
Coupling enz: inhibits coupling enzyme system, counter-screen for aldolase hits | coupling enzyme system counterscreen, AmpLite Red fluorescence | activity change, negative = inhibition, % at 58.2 µM, hits read low | 290,000 compounds, 0.67% hits | AID 2472; in the data active = activity change below about -30%
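Counterscreen of the coupled detection system alone, without aldolase: glyceraldehyde-3-phosphate coupling enzymes plus AmpLite Red readout. Compounds at 57.5 uM final, 10 min RT preincubation, 20 min RT reaction, fluorescence 525/598 nm.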
PLK1 PBD block: PLK1 (human) polo-box domain binding inhibition; P53350; Plk1 PBD binding of FITC phosphopeptide, fluorescence polarization; Potency, µM, most hits filed as inhibitors; 360,000 compounds, 2.8% hits; AID 720504; active = well fitted curve in the direction sought with a large enough effect; inconclusive = small, poorly fitted or top-dose-only effect, or another doubt; inactive = no such curve, though single readings can be large; an effect the other way counts as inactive or inconclusive; also: series mostly up to about 57 µM; nearly all actives have a fitted effect of over 65% in size
GALK inhibitor: galactokinase (human) inhibition | Purified GALK, Kinase-Glo residual ATP luminescence | AID 1868 | Potency, µM (doses to about 57.5 µM), usual class: inhibitors | P51570 | 270,000 compounds, 0.007% hits; active = well fitted curve in the direction sought with a large enough effect; inconclusive = small, poorly fitted or top-dose-only effect, or another doubt; inactive = no such curve, though single readings can be large; an effect the other way counts as inactive or inconclusive
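GALK at 5 nM final was combined with compound, 35 uM ATP and 100 uM galactose in HEPES pH8.0 with MgCl2 and DTT. The reaction ran one hour at room temperature before luminescent ATP detection.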
USP2a inh: USP2a (human) protease inhibition. O75604. USP2 core, Ub-CHOP2 coupled fluorogenic reporter, 485/531. Potency, µM (titrated, usually from 38.3 µM), actives largely listed as inhibitors. 330,000 compounds, 0.01% hits. AID 463254; active = well fitted curve in the direction sought with a large enough effect; inconclusive = small, poorly fitted or top-dose-only effect, or another doubt; inactive = no such curve, though single readings can be large; an effect the other way counts as inactive or inconclusive
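Cell-free coupled assay: 10nM USP2 core preincubated 30min RT with compound in Tris-HCl pH 8.0/CaCl2/CHAPS buffer, then 25nM Ub-CHOP2 and 25nM reporter substrate; fluorescence (Ex 485/Em 531) read after 60min RT, normalized to NEM inhibition, concentration-response curves fitted.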
USP1 inh: blocks the human USP1/UAF1 deubiquitinase complex | O94782 | recombinant USP1/UAF1, Ub-Rhodamine cleavage fluorescence | Potency, µM (top dose mostly 57.1 µM), hits mostly inhibitors | 390,000 compounds, 0.23% hits | AID 743255; active = well fitted curve in the direction sought with a large enough effect; inconclusive = small, poorly fitted or top-dose-only effect, or another doubt; inactive = no such curve, though single readings can be large; an effect the other way counts as inactive or inconclusive; also: nearly all actives have a fitted effect of over 60% in size
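High-throughput fluorogenic screen: 1nM USP1/UAF1 complex, Ub-Rho substrate 150nM final, 50mM HEPES pH 7.8 with 0.5mM EDTA, 0.1 mg/ml BSA, 1mM TCEP and 0.01% Tween-20.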
Casp1 catalase: counter-screen for redox active human caspase-1 inhibitors with catalase | shares compounds with Coupling enz | caspase-1 Ac-WEHD-AFC fluorescence rate, catalase buffer | Potency, µM (highest dose often 57.5 µM), hits mostly inhibitors | 30 tested, under 10 active | AID 888
CASP1 inh CRC: blocks human caspase-1 activity in concentration-response; 60 compounds, 20% hits; shares compounds with Coupling enz; Potency, µM (top dose mostly 57.5 µM), most hits filed as inhibitors; purified caspase-1, fluorogenic substrate cleavage
Casp7 confirm: confirmation of allosteric or competitive inhibitors of human caspase-7. shares compounds with Coupling enz. AID 897. Potency, µM (highest dose often 57.5 µM), usual class: inhibitors. 60 tested, under 10 active. recombinant caspase-7, fluorogenic substrate cleavage; active = well fitted inhibition curve with a large enough effect in the main read-out, with a control signal flat, not every such curve was filed as active; inconclusive = small, poorly fitted or top-dose-only effect, or a change in a side signal; inactive = no such curve, though single readings can be large or run the other way
Target sequence (P55210 24-198 limits assumed): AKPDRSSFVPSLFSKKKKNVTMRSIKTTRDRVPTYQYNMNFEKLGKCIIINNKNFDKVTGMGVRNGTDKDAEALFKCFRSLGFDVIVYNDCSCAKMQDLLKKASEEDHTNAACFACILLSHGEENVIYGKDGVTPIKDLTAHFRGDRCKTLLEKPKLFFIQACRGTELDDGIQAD
Target sequence (P55210 207-303 limits assumed): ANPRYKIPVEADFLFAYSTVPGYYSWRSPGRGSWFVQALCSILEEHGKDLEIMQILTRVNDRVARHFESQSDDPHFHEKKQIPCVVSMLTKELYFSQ
Casp7 cysteine: counter-screen for redox active caspase-7 inhibitors: cysteine buffer; 60 tested, under 10 active; shares compounds with Coupling enz; AID 908; Potency, µM (titrated, usually from 57.5 µM), most hits filed as inhibitors; caspase-7 enzyme with cysteine, fluorogenic substrate, redox counterscreen
CASP7 redox cat: counter-screen for redox active caspase-7 inhibitors: catalase buffer; shares compounds with Coupling enz; Caspase-7 Ac-DEVD-AFC fluorescence rate, catalase buffer; Potency, µM (highest dose often 57.5 µM), most hits filed as inhibitors; 30 tested, under 10 active
CASP1 redox cys: counter-screen for redox active caspase-1 inhibitors: cysteine buffer. shares compounds with Coupling enz. recombinant caspase-1, fluorogenic substrate, cysteine buffer. Potency, µM (top dose mostly 57.5 µM), actives largely listed as inhibitors. 60 tested, under 10 active. AID 929
Large screens that a line does not name were inactive (follow-up assays come after a bar, where shown); ! = repeats disagree. Unless noted, calls follow the shape of the dose curve; as a rule, active = well fitted inhibition curve with a large enough effect in the main read-out, with a control signal flat; inconclusive = small, poorly fitted or top-dose-only effect, or a change in a side signal; inactive = no such curve, though single readings can be large or run the other way.

CC1CC(C)CN(C(=O)C2CC(=O)N(c3ccc4c(c3)OCCO4)C2)C1 (stereo unspecified)	none (no result: Coupling enz, GALK inhibitor)
COc1cc2c(C=O)c3c4c(cc(OC)c(OC)c4c2cc1OC)CCN3C	Coupling enz -34 (no result: PLK1 PBD block, GALK inhibitor, USP2a inh, USP1 inh) | CASP1 inh CRC 13µM | Casp7 confirm inconclusive | Casp7 cysteine inactive | CASP1 redox cys inconclusive
C=CCOc1ccccc1CNc1ccc2c(c1)OCCO2	Coupling enz -37.1, PLK1 PBD block inconclusive
Cc1ccccc1Oc1ccc2c(c1)[C@@H]1C[C@H](N(C)C(=O)c3cccnc3)[C@H]([C@H](C)O)C(=O)N1CC2	none (no result: VDR inh, Coupling enz, GALK inhibitor, USP2a inh)
COc1ccc(NC(=O)CC(c2ccccc2)c2ccco2)cc1 (stereo unspecified)	none
O=C(Cn1sc2ccccc2c1=O)Nc1ccc(Br)cc1	PLK1 PBD block 3µM (no result: VDR inh, Coupling enz, GALK inhibitor, USP2a inh)
Cc1ccc(C)c(-n2nnnc2SCC(=O)NCC2CCCO2)c1 (stereo unspecified)	none (no result: Coupling enz, GALK inhibitor)
Cc1ccccc1NC(=O)CN1C(=O)CSc2ccc(S(=O)(=O)N3CCCCC3)cc21	PLK1 PBD block 21.2µM
CC(NC(=O)COc1ccc([N+](=O)[O-])cc1)c1ccccc1 (stereo unspecified)	PLK1 PBD block 12µM
COc1cc(/C=C2/C(=N)N3C(=NC2=O)SN=C3S(C)(=O)=O)ccc1OS(=O)(=O)c1ccc(C)cc1	VDR inh inconclusive, PLK1 PBD block 26.7µM
CCN(CC)CCN(C(=O)C1=COCCO1)c1nc2cc3c(cc2s1)OCO3	none
O=C(CSCc1cccc(Br)c1)N/N=C/c1ccc2c(c1)OCO2	none (no result: Coupling enz)
Cc1ccc(CNc2ccc(O)cc2)cc1	VDR inh 20µM, Coupling enz -46, PLK1 PBD block inconclusive, USP1 inh inconclusive | CASP1 inh CRC inactive | Casp7 confirm inactive | Casp7 cysteine inactive | CASP1 redox cys inactive
CC(=O)Nc1ccc(S(=O)(=O)N2CCN(c3nc4ccccc4n3CC(C)C)CC2)cc1	none
O=C1C(SCCO)=C(SCCO)C(=O)c2ccccc21	VDR inh 5.6µM, Coupling enz -56, PLK1 PBD block 2.1µM, USP1 inh 6.3µM (no result: GALK inhibitor) | CASP1 inh CRC inactive | Casp7 confirm inactive | Casp7 cysteine inactive | CASP1 redox cys inactive
CNc1nc(-c2ccccc2Cl)nc2ccccc12	VDR inh inconclusive (no result: PLK1 PBD block, GALK inhibitor, USP2a inh, USP1 inh)
CC(=O)[C@@H]1[C@@H]2C(=O)N(c3ccc(F)c(Cl)c3)C(=O)[C@@H]2C2c3ccccc3C=CN21 (stereo partly specified)	none (no result: VDR inh, PLK1 PBD block, USP1 inh) | Casp1 catalase inconclusive | CASP1 inh CRC inactive | Casp7 confirm inactive | Casp7 cysteine inactive | CASP7 redox cat inactive | CASP1 redox cys inconclusive
Cc1ccc(/C=C/c2onc(C)c2S(=O)(=O)N2CCC(C(=O)Nc3cc(F)ccc3F)CC2)cc1	none (no result: Coupling enz, PLK1 PBD block, GALK inhibitor, USP2a inh)
O=C1C(=C(O)c2ccccc2)C(=O)c2ccccc21	USP1 inh inconclusive
O=c1cc(CO)oc(C(Nc2ccccn2)c2ccsc2)c1O (stereo unspecified)	none (no result: VDR inh, PLK1 PBD block, USP1 inh)
CCOc1ccccc1NC(=O)CN1CCC(C(=O)c2ccc(F)cc2)CC1	none
O=c1c2cc(O)c(O)cc2oc2cc(O)c(C3OC(CO)C(O)C(O)C3O)c(O)c12 (stereo unspecified)	none (no result: GALK inhibitor)
Cc1ccc(C(=O)Nc2ncc3c(Cl)cccc3n2)cc1	PLK1 PBD block 21µM
Nc1ccc(N)c(Cl)c1	none (no result: VDR inh, Coupling enz, PLK1 PBD block, GALK inhibitor, USP2a inh, USP1 inh) | CASP1 inh CRC inactive | Casp7 confirm inactive | Casp7 cysteine inactive | CASP1 redox cys inactive
COc1ccc(C(=O)CSc2ccc3nnc(-c4cccnc4)n3n2)cc1	none
O=C(COc1ccc2c(-c3ccccc3)cc(=O)oc2c1)NCc1ccccn1	none (no result: GALK inhibitor)
CCOC(=O)C1CCN(C(c2ccccn2)c2c(C)[nH]c3ccccc23)CC1 (stereo unspecified)	VDR inh inconclusive, PLK1 PBD block 11.9µM
COC(=O)c1sccc1NC(=O)CN(C)NS(=O)(=O)c1ccc([N+](=O)[O-])cc1	PLK1 PBD block 24µM
CCOC(=O)C1CCN(C(=O)Cc2cccs2)CC1	PLK1 PBD block 29.9µM
CCS(=O)(=O)C1=NN2C(=N)/C(=C\c3ccc(OS(=O)(=O)c4ccccc4)cc3)C(=O)N=C2S1	VDR inh 50.1µM, PLK1 PBD block 21.2µM, GALK inhibitor inconclusive (no result: Coupling enz)
Nc1ccc(O)c(C(=O)O)c1	VDR inh 45µM!, Coupling enz -46 (no result: PLK1 PBD block, GALK inhibitor, USP2a inh, USP1 inh) | CASP1 inh CRC inactive | Casp7 confirm inactive | Casp7 cysteine inactive | CASP1 redox cys inactive
O=C1S/C(=C/c2ccccc2)C(=O)N1CC(O)Cn1c2ccccc2c2ccccc21 (stereo unspecified)	none
CC(C)Cc1nnc(NC(=O)Cc2cccs2)s1	none
Cc1cc(/C=N/NC(N)=S)c(C)n1-c1ccc(Br)cc1	VDR inh inconclusive
CN(C)c1ccc(/C=C2\SC(=O)N(CC(O)Cn3c4ccccc4c4ccccc43)C2=O)cc1 (stereo unspecified)	PLK1 PBD block inconclusive, USP1 inh 13µM
COC(=O)c1c(NC(=O)/C=C/C(=O)O)sc(C)c1-c1ccc(C(C)C)cc1	VDR inh 25.1µM, PLK1 PBD block 37.7µM
COc1cc(NCCCC(C)N)c2ncccc2c1 (stereo unspecified)	VDR inh 45µM!, Coupling enz -58, USP1 inh 5µM
CC(=O)n1nc(-c2ccco2)nc1SCc1ccccc1	VDR inh inconclusive, PLK1 PBD block inconclusive | CASP1 inh CRC inactive | Casp7 confirm inactive | Casp7 cysteine inactive | CASP1 redox cys inactive
